ChEMBL document CHEMBL1961873, “Compounds: GSK PKIS; Assays: Nanosyn kinase panel” (2012)

Legend:
[1] = molecular target: Leukocyte tyrosine kinase receptor (Homo sapiens) (UniProt P29376); conditions: at 1 µM;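 further: each value is the mean inhibition of LTK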
[2] = molecular target: Tyrosine-protein kinase Lyn (Homo sapiens) (UniProt P07948); conditions: at 0.1 µM
[3] = molecular target: Tyrosine-protein kinase Lyn (Homo sapiens) (UniProt P07948); conditions: at 1 µM
[4] = molecular target: Tyrosine-protein kinase Lyn (Homo sapiens) (UniProt P07948); conditions: at 0.1 µM; remark: listed apart in the source
[5] = molecular target: Tyrosine-protein kinase Lyn (Homo sapiens) (UniProt P07948); conditions: at 1 µM; remark: listed apart in the source
[6] = molecular target: T1, Tyrosine-protein kinase Mer (Homo sapiens) (UniProt Q12866); conditions: at 0.1 µM
T1 sequence (whole entry): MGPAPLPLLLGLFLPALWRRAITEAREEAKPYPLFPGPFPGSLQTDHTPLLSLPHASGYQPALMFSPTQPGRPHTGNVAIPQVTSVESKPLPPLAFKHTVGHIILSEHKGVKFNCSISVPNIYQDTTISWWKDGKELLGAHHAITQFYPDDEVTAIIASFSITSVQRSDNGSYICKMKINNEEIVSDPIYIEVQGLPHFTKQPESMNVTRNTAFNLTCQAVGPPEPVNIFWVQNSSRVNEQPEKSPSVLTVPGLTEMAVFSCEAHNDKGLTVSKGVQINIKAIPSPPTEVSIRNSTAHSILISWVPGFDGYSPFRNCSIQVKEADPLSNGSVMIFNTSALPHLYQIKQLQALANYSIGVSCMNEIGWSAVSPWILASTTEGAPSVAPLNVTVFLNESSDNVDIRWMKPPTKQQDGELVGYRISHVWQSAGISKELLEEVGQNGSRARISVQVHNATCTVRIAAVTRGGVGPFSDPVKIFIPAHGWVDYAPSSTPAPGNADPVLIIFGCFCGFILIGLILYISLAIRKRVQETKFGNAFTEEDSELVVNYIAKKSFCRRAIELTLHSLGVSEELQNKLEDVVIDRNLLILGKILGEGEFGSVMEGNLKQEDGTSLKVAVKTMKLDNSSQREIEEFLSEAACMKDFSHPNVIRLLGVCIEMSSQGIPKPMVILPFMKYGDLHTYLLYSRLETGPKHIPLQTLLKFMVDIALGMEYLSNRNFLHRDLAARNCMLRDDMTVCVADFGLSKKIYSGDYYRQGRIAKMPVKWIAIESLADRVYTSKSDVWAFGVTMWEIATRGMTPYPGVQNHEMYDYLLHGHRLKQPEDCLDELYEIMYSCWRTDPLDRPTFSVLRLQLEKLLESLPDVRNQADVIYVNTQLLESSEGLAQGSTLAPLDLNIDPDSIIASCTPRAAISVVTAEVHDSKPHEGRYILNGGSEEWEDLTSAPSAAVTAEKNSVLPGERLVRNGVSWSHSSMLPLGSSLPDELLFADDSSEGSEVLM

[7] = molecular target: T1, Tyrosine-protein kinase Mer (Homo sapiens); conditions: at 1 µM
[8] = molecular target: Hepatocyte growth factor receptor (Homo sapiens) (UniProt P08581); conditions: at 0.1 µM
[9] = molecular target: Hepatocyte growth factor receptor (Homo sapiens) (UniProt P08581); conditions: at 1 µM
[10] = molecular target: T2, Muscle, skeletal receptor tyrosine-protein kinase (Homo sapiens) (UniProt O15146); conditions: at 0.1 µM
T2 sequence (whole entry): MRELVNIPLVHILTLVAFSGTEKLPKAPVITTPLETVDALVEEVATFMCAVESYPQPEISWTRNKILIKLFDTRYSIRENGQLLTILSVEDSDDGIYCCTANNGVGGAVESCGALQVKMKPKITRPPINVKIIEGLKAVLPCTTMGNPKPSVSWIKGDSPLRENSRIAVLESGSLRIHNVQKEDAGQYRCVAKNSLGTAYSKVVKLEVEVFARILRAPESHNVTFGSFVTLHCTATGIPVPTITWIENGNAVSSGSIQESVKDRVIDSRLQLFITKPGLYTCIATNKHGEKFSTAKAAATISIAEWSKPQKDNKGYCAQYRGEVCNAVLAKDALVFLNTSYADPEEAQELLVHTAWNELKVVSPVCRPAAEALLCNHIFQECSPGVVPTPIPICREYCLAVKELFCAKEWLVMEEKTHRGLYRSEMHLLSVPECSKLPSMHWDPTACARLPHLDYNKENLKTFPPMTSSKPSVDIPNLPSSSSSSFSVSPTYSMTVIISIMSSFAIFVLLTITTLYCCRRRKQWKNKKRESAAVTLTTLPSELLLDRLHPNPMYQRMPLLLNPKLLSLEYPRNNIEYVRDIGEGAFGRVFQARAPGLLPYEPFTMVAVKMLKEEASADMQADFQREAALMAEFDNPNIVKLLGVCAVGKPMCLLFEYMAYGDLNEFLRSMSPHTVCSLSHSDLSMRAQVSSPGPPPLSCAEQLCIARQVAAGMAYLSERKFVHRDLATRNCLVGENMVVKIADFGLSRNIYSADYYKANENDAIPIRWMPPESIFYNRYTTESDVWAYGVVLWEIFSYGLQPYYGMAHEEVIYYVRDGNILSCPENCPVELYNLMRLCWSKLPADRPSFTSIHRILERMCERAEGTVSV

[11] = molecular target: T2, Muscle, skeletal receptor tyrosine-protein kinase (Homo sapiens); conditions: at 1 µM
[12] = molecular target: Platelet-derived growth factor receptor alpha (Homo sapiens) (UniProt P16234); conditions: at 0.1 µM
[13] = molecular target: Platelet-derived growth factor receptor alpha (Homo sapiens) (UniProt P16234); conditions: at 1 µM
[14] = test system: Platelet-derived growth factor receptor alpha (Homo sapiens), P16234 [D842V]; conditions: at 0.1 µM
[15] = test system: Platelet-derived growth factor receptor alpha (Homo sapiens), P16234 [D842V]; conditions: at 1 µM
[16] = test system: Platelet-derived growth factor receptor alpha (Homo sapiens), P16234 [T674I]; conditions: at 0.1 µM
[17] = test system: Platelet-derived growth factor receptor alpha (Homo sapiens), P16234 [T674I]; conditions: at 1 µM
[18] = test system: Platelet-derived growth factor receptor alpha (Homo sapiens), P16234 [V561D]; conditions: at 0.1 µM
[19] = test system: Platelet-derived growth factor receptor alpha (Homo sapiens), P16234 [V561D]; conditions: at 1 µM
[20] = molecular target: Platelet-derived growth factor receptor beta (Homo sapiens) (UniProt P09619); conditions: at 0.1 µM;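 further: reported value is the mean percent inhibition of the kinase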
Sequence of Platelet-derived growth factor receptor beta (Homo sapiens) (P09619 whole entry): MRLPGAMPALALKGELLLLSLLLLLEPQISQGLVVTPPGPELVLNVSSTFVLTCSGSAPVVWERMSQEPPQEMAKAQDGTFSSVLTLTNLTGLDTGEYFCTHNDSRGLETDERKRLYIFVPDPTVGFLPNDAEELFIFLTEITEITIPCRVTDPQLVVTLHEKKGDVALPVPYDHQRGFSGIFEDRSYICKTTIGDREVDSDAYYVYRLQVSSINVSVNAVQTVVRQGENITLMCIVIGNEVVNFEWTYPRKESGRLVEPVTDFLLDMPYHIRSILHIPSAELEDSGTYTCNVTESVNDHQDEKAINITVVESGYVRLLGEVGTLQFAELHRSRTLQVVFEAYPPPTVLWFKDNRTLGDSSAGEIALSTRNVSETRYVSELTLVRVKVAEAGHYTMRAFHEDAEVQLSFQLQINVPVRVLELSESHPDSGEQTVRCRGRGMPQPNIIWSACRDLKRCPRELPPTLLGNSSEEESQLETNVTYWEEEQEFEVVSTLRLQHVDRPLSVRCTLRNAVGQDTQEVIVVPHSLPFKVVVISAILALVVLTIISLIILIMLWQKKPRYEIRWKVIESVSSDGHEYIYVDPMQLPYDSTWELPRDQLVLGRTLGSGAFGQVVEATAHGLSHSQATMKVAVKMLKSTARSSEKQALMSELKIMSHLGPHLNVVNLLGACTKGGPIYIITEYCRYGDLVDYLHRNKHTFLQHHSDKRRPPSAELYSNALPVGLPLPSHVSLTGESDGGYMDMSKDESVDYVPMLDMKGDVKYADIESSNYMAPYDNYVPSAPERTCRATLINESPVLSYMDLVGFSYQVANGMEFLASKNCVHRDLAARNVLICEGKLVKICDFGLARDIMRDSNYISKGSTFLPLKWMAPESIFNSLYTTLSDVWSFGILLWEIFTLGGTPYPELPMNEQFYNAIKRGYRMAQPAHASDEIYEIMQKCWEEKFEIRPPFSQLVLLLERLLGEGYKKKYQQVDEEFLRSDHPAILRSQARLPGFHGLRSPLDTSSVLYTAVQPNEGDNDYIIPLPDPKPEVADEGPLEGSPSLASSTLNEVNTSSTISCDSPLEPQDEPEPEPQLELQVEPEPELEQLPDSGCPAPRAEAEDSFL

Sequence of Hepatocyte growth factor receptor (Homo sapiens) (P08581 whole entry): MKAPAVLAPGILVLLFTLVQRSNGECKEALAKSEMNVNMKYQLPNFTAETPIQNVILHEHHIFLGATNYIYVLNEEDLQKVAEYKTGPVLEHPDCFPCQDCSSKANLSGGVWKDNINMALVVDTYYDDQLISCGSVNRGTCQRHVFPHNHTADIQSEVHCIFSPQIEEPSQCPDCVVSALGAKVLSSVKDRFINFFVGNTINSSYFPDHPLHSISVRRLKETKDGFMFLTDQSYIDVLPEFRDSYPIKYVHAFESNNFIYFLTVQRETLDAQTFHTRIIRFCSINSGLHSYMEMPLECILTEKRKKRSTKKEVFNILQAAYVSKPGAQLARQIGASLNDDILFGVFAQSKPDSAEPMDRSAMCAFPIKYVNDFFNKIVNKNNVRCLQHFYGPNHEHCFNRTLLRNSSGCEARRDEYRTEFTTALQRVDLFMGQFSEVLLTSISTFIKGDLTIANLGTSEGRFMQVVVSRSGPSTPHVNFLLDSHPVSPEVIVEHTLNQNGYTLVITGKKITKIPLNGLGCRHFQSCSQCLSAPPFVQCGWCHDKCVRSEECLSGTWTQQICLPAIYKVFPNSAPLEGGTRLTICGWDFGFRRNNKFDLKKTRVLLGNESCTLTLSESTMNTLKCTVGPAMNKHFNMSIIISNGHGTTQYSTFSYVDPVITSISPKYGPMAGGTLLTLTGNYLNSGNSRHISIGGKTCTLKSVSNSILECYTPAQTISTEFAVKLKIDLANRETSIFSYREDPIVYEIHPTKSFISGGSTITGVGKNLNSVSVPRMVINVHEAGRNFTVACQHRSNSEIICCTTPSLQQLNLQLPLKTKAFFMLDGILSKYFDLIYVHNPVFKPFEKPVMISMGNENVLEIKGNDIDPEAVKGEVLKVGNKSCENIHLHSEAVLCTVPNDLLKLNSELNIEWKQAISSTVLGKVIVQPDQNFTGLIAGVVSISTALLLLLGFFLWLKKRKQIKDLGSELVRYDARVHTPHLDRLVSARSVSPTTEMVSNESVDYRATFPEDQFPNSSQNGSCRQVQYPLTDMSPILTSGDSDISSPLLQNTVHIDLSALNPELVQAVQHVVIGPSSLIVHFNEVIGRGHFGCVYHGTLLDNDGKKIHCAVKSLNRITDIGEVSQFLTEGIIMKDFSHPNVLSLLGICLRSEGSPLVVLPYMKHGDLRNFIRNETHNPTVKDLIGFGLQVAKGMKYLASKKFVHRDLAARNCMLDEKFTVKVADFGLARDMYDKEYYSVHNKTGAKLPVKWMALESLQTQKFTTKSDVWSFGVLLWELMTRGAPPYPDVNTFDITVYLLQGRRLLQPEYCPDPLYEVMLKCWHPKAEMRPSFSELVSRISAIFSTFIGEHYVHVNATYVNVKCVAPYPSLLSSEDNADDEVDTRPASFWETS
Sequence of Leukocyte tyrosine kinase receptor (Homo sapiens) (P29376 whole entry): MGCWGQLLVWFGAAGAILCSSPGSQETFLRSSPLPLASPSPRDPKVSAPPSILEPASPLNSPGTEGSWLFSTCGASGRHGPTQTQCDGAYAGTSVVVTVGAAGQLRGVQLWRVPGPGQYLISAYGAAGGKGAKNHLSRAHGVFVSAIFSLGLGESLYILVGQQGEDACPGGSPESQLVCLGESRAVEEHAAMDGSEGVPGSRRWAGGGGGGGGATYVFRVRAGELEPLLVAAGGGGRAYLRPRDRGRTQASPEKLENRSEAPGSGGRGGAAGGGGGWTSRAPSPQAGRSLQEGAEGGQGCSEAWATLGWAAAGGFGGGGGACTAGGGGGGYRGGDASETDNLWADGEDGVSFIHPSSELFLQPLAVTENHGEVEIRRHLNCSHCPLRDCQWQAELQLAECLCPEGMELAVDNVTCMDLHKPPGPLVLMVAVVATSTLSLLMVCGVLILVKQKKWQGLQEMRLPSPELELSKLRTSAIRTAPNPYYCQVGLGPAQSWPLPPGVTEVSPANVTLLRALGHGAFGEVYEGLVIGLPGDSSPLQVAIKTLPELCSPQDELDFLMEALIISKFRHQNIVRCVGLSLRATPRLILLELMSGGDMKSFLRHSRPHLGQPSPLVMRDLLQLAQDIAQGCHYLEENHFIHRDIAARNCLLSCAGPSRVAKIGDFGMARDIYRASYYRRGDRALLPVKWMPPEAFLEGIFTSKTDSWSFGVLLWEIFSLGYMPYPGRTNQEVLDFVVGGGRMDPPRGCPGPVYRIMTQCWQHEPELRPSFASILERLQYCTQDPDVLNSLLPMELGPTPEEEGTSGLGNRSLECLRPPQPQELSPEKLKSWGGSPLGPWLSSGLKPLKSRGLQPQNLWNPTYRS
Sequence of Platelet-derived growth factor receptor alpha (Homo sapiens), P16234 [T674I] (P16234 whole entry T674I): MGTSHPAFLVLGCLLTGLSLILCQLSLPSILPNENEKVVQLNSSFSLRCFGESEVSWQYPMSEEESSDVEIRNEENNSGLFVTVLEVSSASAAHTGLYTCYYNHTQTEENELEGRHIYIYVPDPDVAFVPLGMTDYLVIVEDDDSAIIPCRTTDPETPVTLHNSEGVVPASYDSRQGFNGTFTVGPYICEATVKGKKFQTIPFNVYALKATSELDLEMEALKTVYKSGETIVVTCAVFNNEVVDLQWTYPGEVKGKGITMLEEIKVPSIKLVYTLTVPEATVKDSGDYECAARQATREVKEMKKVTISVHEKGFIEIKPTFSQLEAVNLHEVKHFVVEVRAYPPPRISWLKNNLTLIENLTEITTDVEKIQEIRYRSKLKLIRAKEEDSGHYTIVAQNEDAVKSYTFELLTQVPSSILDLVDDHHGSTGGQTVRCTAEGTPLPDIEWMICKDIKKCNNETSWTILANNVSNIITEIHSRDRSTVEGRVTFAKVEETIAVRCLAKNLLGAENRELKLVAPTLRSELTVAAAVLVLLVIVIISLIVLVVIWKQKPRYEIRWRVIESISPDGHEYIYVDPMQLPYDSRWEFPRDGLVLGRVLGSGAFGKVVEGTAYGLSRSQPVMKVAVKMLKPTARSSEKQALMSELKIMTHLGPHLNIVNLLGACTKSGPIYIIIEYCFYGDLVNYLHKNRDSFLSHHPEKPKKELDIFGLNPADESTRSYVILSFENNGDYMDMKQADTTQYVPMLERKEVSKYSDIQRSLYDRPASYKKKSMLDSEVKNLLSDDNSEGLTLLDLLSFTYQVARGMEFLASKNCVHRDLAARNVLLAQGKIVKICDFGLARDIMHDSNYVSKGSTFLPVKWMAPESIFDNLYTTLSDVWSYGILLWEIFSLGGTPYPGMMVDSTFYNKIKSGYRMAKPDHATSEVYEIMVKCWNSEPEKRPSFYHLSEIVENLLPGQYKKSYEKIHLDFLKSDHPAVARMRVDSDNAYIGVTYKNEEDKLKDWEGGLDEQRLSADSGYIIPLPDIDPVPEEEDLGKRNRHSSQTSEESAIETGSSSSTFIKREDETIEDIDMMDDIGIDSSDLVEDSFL
Sequence of Tyrosine-protein kinase Lyn (Homo sapiens) (P07948 2-512 limits assumed): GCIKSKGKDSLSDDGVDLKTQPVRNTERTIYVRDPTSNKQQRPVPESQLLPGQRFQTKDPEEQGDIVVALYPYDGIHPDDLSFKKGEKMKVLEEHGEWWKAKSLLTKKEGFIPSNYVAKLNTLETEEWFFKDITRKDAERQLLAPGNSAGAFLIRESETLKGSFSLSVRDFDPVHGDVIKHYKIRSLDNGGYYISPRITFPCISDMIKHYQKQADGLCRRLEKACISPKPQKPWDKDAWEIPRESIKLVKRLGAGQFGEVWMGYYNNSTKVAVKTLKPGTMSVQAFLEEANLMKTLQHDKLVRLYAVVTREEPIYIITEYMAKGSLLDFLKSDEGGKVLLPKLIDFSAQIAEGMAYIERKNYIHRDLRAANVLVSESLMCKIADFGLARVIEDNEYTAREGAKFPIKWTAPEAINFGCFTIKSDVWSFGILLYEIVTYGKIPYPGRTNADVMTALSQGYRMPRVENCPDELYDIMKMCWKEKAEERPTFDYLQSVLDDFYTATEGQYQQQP

SMILES	inhibition [1] [%]	inhibition [2] [%]	inhibition [3] [%]	inhibition [4] [%]	inhibition [5] [%]	inhibition [6] [%]	inhibition [7] [%]	inhibition [8] [%]	inhibition [9] [%]	inhibition [10] [%]	inhibition [11] [%]	inhibition [12] [%]	inhibition [13] [%]	inhibition [14] [%]	inhibition [15] [%]	inhibition [16] [%]	inhibition [17] [%]	inhibition [18] [%]	inhibition [19] [%]	inhibition [20] [%]
CN(C)CCCNc1nccc(-c2c(-c3ccc(F)cc3)nn3cc(C(F)(F)F)ccc23)n1	1.19	1.87	6.57	0.99	5.88	1.56	5.87	3.45	10.6	10.1	12.5	12.9	18.6	3.3	4.77	9.27	4.87	0.27	5.89	6.34
NC(=O)Cc1ccccc1Oc1nccc(-c2c(-c3ccc(F)cc3)ncn2C2CCNCC2)n1	2.41	2.61	3.78	1.91	1.88	0.54	3.34	2.67	3.24	2.87	1.69	3.58	7.12	0.37	0.79	3.6	2.14	-0.19	4.04	3.93
Fc1ccc(-c2ncn(C3CCNCC3)c2-c2ccnc(Oc3ccc(F)c(F)c3)n2)cc1	2.29	3.84	3.75	2.34	2.48	1.13	1.39	7.87	4.17	2.92	4.68	11	14.7	2.91	3.42	1.08	7.95	2.26	5.74	5.46
CN(C)c1ccc2c(c1)/C(=C/Nc1ccc(S(N)(=O)=O)cc1)C(=O)N2	2.8	3.6	22.4	2.71	17.4	1.88	10.8	-0.65	4.48	8.66	46.8	26.7	66.9	14.4	65.3	3.45	28.2	14.9	60.9	26.8
C[C@@H](Oc1cc(-n2cnc3ccc(OC4CCN(C)CC4)cc32)sc1C(N)=O)c1ccccc1Cl	4.72	3.54	6.86	1.68	5.6	2.77	9.07	7.84	5.01	7.63	40.8	29.3	69	10.5	53.6	8.48	58	14.5	65	26.3
COc1cc(N2CCN(C(C)C)CC2)ccc1Nc1nc(Nc2ccc(F)cc2C(=O)NC[C@@H](O)CO)c2cc[nH]c2n1	88.7	4.36	9.54	2.42	7	0.94	3.95	-1.77	3.3	1.43	3.79	6.23	14.1	1.85	5.49	6.54	9.18	4.51	4.42	1.36
Fc1ccc(-c2c(-c3ccncc3)nc3n2CCS3)cc1	1.53	2.47	6.12	1.33	3.93	1.44	1.51	3.45	0.39	4.78	1.19	4.27	11.9	1.59	3.82	3.55	3.84	2.1	2.96	1.36
c1ccc(-c2n[nH]cc2-c2ccnc(-c3ccc(OCCN4CCOCC4)cc3)c2)nc1	-0.95	1.31	10.2	1.54	7.34	5.12	5.39	7.49	5.59	6.97	9.04	20.1	58.7	18.6	71	5.25	-0.97	11.7	55.5	16.2
CCS(=O)(=O)c1ccc(OC)c(Nc2ncc(-c3ccccc3Cl)o2)c1	0.98	3.85	18.6	3.61	14.8	-0.83	9.17	0.15	3.68	4.75	8.58	5.6	16.2	1.1	4.35	0.38	5.02	2.97	15.1	4.1
COc1cccc(-n2cnc3c(N/N=C/c4ccncc4)ncnc32)c1	0.9	7.17	47.2	6.07	41.6	0.12	4.47	0.87	6.87	2.4	17.1	17.9	53.6	4.61	45.6	2.14	18.3	10.3	51	13.2
O=C(Nc1n[nH]c2nc(-c3ccc(O)cc3)c(Br)cc12)C1CC1	91.6	9.57	16.2	6.94	13	1.7	8.16	4.98	10.9	4.48	14	25.9	67.1	12.8	55.5	7.49	24.4	19.7	64.6	12
O=C(Nc1ccc(Oc2ccc3[nH]c(NC(=O)c4ccccc4)nc3c2)cc1)Nc1cc(C(F)(F)F)ccc1F	3.76	5.73	27.5	3.48	23.4	1.3	3.74	4.39	19.2	13.9	63.9	27.8	78.4	1.94	8.54	13	83.1	25.5	79.4	9.24
O=C1Nc2ccc(I)cc2C1=Cc1cc(Br)c(O)c(Br)c1	9.99	4.2	7.49	2.6	4.55	2.32	2.36	1.23	4.15	1.59	6.35	2.96	9.37	2.93	3.36	2.82	5.91	3.34	7.24	0.08
